Compound activity from PubChem.
A selection: hits, their analogues and other compounds. The true share with any hit is near 2%.
ADAM17 inh: inhibits human ADAM17 | P78536 | recombinant ADAM17, EDANS/DABCYL FRET peptide cleavage | inhibition, % at 6.95 µM | actives 0.83% (n = 370,000) | AID 720648;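 active = inhibition above the mean of compounds lying between control limits plus 3 SD, set per campaign, cut at about 8.5% in these data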;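 note: 0% = DMSO-only wells as the low control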
NPR1 activator: GC-A (human) enzyme activation. P16066. HEK293 GC-A cells, cGMP TR-FRET, EC30 ANP; 0% at EC30 ANP, 100% saturating ANP. activation, % at 10 µM. actives 0.14% (n = 370,000); in the data active = activation above about 40%
FAS TE block: blocks the thioesterase domain of human fatty acid synthase. recombinant FAS-TE, OMFH fluorogenic substrate, fluorescence endpoint. AID 602261. actives 0.67% (n = 360,000). inhibition, % at 15 µM. P49327;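 active = compounds whose normalised, plate-corrected inhibition of enzyme fluorescence in the single-dose primary screen is 50% or more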;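 note: 0% = DMSO with enzyme and 100% = substrate without enzyme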
NPR2 activator: GC-B (human) receptor activation | actives 0.11% (n = 370,000) | activation, % at 10 µM | HEK293-GC-B cells, CNP EC30, cGMP TR-FRET; 0% at EC30 CNP, 100% saturating CNP | P20594 | AID 1920062;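 active = activation at 10 µM reaching about 35% in either raw or pattern-adjusted values, limit read from the data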
ADAM10 inh: inhibits human ADAM10; O14672; recombinant ADAM10, EDANS/DABCYL FRET peptide cleavage, 3 h; inhibition, % at 7 µM; actives 0.62% (n = 370,000);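 active = inhibition above a per-campaign cutoff equal to the mean of compounds falling between control-based bounds plus 3 SD, cut at about 20% in these data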;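 note: 0% = DMSO wells while the 100% control is not disclosed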
Target sequence (O14672 214-748 limits assumed): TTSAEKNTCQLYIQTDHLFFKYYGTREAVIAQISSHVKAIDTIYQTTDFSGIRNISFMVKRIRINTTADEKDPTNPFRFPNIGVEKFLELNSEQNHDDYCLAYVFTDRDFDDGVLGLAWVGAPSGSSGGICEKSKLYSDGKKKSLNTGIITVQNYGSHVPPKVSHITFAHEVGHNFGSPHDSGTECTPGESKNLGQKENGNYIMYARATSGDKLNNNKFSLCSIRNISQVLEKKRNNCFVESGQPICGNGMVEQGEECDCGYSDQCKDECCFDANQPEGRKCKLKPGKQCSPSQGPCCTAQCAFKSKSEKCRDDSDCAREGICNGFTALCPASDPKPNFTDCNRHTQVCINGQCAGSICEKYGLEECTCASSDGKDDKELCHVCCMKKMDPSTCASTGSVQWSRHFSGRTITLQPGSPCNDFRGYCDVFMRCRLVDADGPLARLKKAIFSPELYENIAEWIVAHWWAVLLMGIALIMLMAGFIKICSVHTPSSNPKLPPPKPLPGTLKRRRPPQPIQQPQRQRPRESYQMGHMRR
FAS-TE conf: confirmation of human fatty acid synthase thioesterase inhibitors | shares compounds with FAS TE block | AID 624325 | actives 45% (n = 2,300) | recombinant FAS-TE, OMFH fluorogenic substrate, fluorescence | inhibition, % at 15 µM;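 active = compounds inhibiting the enzyme by at least 50% at 15 µM in any one of the replicates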;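 note: 0% = enzyme with DMSO only and 100% = wells lacking enzyme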
Numbers without * were called inactive; i = inactive; . = no result given.

SMILES	ADAM17 inh	NPR1 activator	FAS TE block	NPR2 activator	ADAM10 inh	FAS-TE conf
CN(Cc1cccc(-c2cccnc2)c1)C(=O)Oc1ccc([N+](=O)[O-])cc1	2.0	-0.4	51.4*	-4.5	8.7	24.7
COc1ccc(C(c2nnnn2Cc2ccccc2)N2CCC3(CC2)C(=O)NCN3c2ccccc2)cc1 (centres undefined)	5.0	-8.6	18.8	1.8	10.8	.
COC(=O)C1=C(c2cccc3c2S(=O)(=O)c2ccccc2-3)C[C@@H]2CC[C@H]1N2C(=O)N1CCc2cc(OC)c(OC)cc2C1	3.1	5.5	67.7*	9.2	9.8	31.0
COc1ccccc1N1C(=O)NC(=O)/C(=C\c2cnn(-c3ccccc3)c2)C1=O	-1.2	52.1*	-4.3	11.0	-0.1	.
c1cncc(-c2ccc3n2Cc2cnnn2-c2ccccc2-3)c1	-32.7	-1.4	.	0.8	-117.5	.
CCOC(=O)[C@]12Cc3cc(C)ccc3[C@H]1N(CCC(=O)OC)C(=O)c1cc(OC)ccc12	0.1	-17.5	24.8	-15.9	-8.6	.
NP(=O)(Oc1ccccc1Cl)Oc1ccccc1Cl	-2.4	3.6	75.3*	2.3	-5.8	85.2*
CCCCCCn1c(N)c(C(=O)NCCN2CCOCC2)c2nc3ccccc3nc21	-268.8	28.4	10.8	35.7*	i	.
CCC12CCN(CC3(O)CC3)C(Cc3ccc(O)cc31)C2(C)C (centres undefined)	1.7	3.1	.	-5.1	-4.7	.
COc1ccccc1OCCCn1cc(C(=O)C2CC2)c2ccccc21	-0.2	-12.2	20.2	-5.8	5.7	.
CCOC(=O)c1c(C)n(Cc2ccccc2)c2ccc(O)cc12	4.6	85.9*	10.1	4.9	5.5	.
N=c1c2c(-c3ccccc3)c(-c3ccccc3)n(Cc3ccccc3)c2ncn1C1CCC(O)CC1 (centres undefined)	-0.1	-25.4	.	-9.3	1.2	.
CCOP(=S)(OCC)Oc1cc(C)nc(C(C)C)n1	-6.5	1.6	4.9	74.4*	-7.2	.
O=C(O)C1=CC2c3ccccc3C1c1ccccc12	-0.6	-3.1	-4.7	0.8	-6.6	.
CN1OC[C@@H]2CN3C4(C[C@@H]21)c1ccccc1C3(c1ccccc1)c1ccccc14	-15.9	-11.3	.	-12.2	-62.1	.
Cn1cc(C=C(C#N)C#N)c2ccccc21	2.0	-2.0	62.8*	1.3	-0.4	-19.6
Cc1ccc(S(=O)(=O)N2Cc3cc(-c4ccccc4)ccc3-n3nncc3C2)cc1	-4.5	-2.7	4.6	0.7	-5.4	.
CCOC(=O)[C@]12Cc3cc(C)ccc3[C@H]1N(C(C)C)C(=O)c1ccccc12	-0.5	-10.9	56.8*	-3.8	-2.0	32.7
O=S(=O)(c1cc(Cl)cc(Cl)c1)N1Cc2cc(-c3ccccc3)ccc2-n2nncc2C1	-3.2	0.2	85.9*	0.0	-13.4	9.5
CC(C)(C)OC(=O)NCCCCC(N)[P+](=O)O (centres undefined)	-4.5	1.8	.	0.2	-1.0	.
COC(=O)C1=C(c2ccc(OC(F)(F)F)cc2)C[C@@H]2CC[C@H]1N2C(=O)NCc1ccc(F)cc1	3.0	-5.9	16.7	-9.6	14.6	.
COc1ccc(C(c2nnnn2-c2ccc(OC)cc2)N2CCC3(CC2)C(=O)NCN3c2ccccc2)cc1 (centres undefined)	2.6	-3.8	51.9*	-5.0	7.9	24.3
N#CC1=C(N)Oc2cc(O)ccc2C1c1ccc2c(c1)OCO2 (centres undefined)	-3.6	44.4*	9.8	7.3	1.9	.
CC(=O)c1c(C)n(Cc2ccccc2)c2ccc(O)cc12	-3.8	73.9*	-3.4	15.3	3.5	.
COc1ccc(-n2nnnc2C(c2ccccc2)N2CCC3(CC2)C(=O)NCN3c2ccccc2)cc1 (centres undefined)	5.3	-7.3	14.5	-5.3	3.5	.
SMILES	ADAM17 inh	NPR1 activator	FAS TE block	NPR2 activator	ADAM10 inh	FAS-TE conf
OC1CN2CCCC(O)C2C1O (centres undefined)	2.2	2.3	.	2.5	-5.7	.
CCOC(=O)[C@]12Cc3cc(OC)ccc3[C@H]1N(C1CCCCC1)C(=O)c1cc(OC)ccc12	1.3	-23.8	62.1*	-20.6	0.4	15.9
CC(C)C(NC(=O)OCc1ccccc1)P(=O)(Oc1ccccc1)Oc1ccccc1 (centres undefined)	0.9	-9.9	.	-5.0	0.9	.
CC(C)C(CN1CCC(C)(c2cccc(O)c2)[C@@H](C)C1)NC(=O)C1Cc2ccc(O)cc2CN1 (some centres undefined)	-1.7	3.7	.	0.1	-4.5	.
COc1cc(/C=C2/C(=O)NC(=O)N(c3ccccc3)C2=O)ccc1O	3.2	-3.2	-4.0	-0.7	-5.5	.
CCOP(=S)(OCC)Oc1cc(C)oc(=O)c1	-2.6	0.4	-1.6	3.2	1.9	.
N#Cc1ccc2nc(-c3ccc(CN4CCC(n5c(=O)[nH]c6cc(Cl)ccc65)CC4)cc3)c(-c3ccccc3)nc2c1	3.3	-2.7	.	2.5	0.1	.
O=C1NCN(c2ccccc2)C12CCN(C(c1ccccc1OC(F)(F)F)c1nnnn1-c1ccc3c(c1)OCCO3)CC2 (centres undefined)	8.4	-5.5	82.1*	-3.4	17.4	29.8
COC(=O)c1c(C)n(Cc2ccccc2)c2ccc(O)cc12	-2.9	79.8*	-1.3	5.0	-5.8	.
CCN1CCN(CC(=O)c2c(C)n(Cc3ccccc3)c3ccc(OC)cc23)CC1	0.0	5.0	-3.2	-3.6	0.6	.
C=C(COC(C)=O)CC1CC(O)[C@]2(C)OC3CC4OC5C[C@]6(C)O[C@]7(C)CCC8OC9C[C@]%10(C)OC%11C(C)=CC(=O)OC%11CC%10OC9C[C@@H](C)C8OC7CC6O[C@]5(C)C/C=C\C4OC3CC2O1 (some centres undefined)	.	.	87.1*	.	.	.
CN1c2ccc(Br)cc2[C@H]2NCC[C@H]2[C@H]1CO	-34.9	-3.5	.	-3.4	-150.7	.
CCOC(=O)[C@]12Cc3cc(C)ccc3[C@H]1N(C1CCCCC1)C(=O)c1cc(OC)ccc12	0.9	-29.9	84.8*	-17.8	7.3	39.9*
COc1ccc([N+](=O)[O-])cc1N=Cc1c(O)n(CCc2ccccc2)c(=O)n(C(C)C)c1=O	-2.2	1.4	72.4*	5.9	3.2	-3.3
C#CCCC[C@@H]1OC(=O)CNC(=O)C([C@@H](C)CC)NC(=O)[C@@H]2CCCN2C(=O)C([C@@H](C)CC)OC(=O)[C@H](Cc2ccccc2)N(C)C(=O)[C@H](C(C)C)NC(=O)C1(C)C (some centres undefined)	-0.6	-0.3	9.0	0.7	3.4	.
COc1cc2c(cc1OC)[C@H]1C(=O)c3ccc4c(c3O[C@H]1CO2)C[C@@H](C(C)(C)O)O4	-0.1	55.8*	-5.1	3.1	-5.5	.
CN1C(=O)C(=Cc2ccc(SC3CCCCC3)o2)C(=O)N(C)C1=O	0.8	46.5*	-8.4	-2.0	-6.6	.
